These results are taken from PubChem BioAssay (NCATS).

Values joined by “and” are separate entries in the source; they are usually repeats but may differ in a detail not shown here. Equal values may be shown once. Values without a mark were called inactive. Records with an inconclusive call do not appear. Active and inactive are the calls of the source. Unless noted, the call rests on the fitted dose curve; in most records, active means well fitted curve in either direction with a large enough effect (not every such curve was filed as active); inconclusive means small, poorly fitted or top-dose-only effect, or another doubt; inactive means flat fitted curve, though single readings scatter.

The nature of experiment [1]: Cell Viability - BJ (AID 421; calls by dose curve;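 further: potency means the concentration at half of the fitted maximal effect; cells exposed to compound for 40 hours at 37 °C before readout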). To be noted: BJ fibroblast viability, qHTS. Summed up: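 Quantitative HTS: ATP depletion in BJ cells after 40 hr compound exposure in complete culture medium, detected with CellTiter-Glo; AC50 from standard Hill fits.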
(qHTS replaces the single test concentration by a dilution series.)

Experiment [2] in a line: Cell Viability - Jurkat (AID 426;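 active means dose-dependent loss of cell ATP signal giving a full or clear fitted curve, ranked by lower potency value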; further: potency means the concentration at half of the fitted maximal effect). As to conditions: qHTS. Summed up: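 Jurkat (clone E6-1, human T-cell leukemia) cells, 5000/well in complete medium, were exposed to compound for 40 hr at 37 °C. Viability was read as intracellular ATP by CellTiter-Glo luminescence; AC50 came from Hill fits of concentration-response data.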
The nature of experiment [3]: Cell Viability - Hek293 (AID 427;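 active means compounds whose dose-response curve shows a full or clear partial loss of cell viability, called from curve shape rather than a numeric limit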;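 further: potency means the concentration at half of the fitted maximal effect; cells exposed to compound for 40 hours at 37 °C before reading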). As to conditions: qHTS. Summed up:
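AC50 values derive from Hill-modelled concentration-response of ATP-based luminescence, normalized between DMSO-only and 100 uM tamoxifen controls. Cells were exposed in complete culture medium for 40 hr at 37 °C before detection.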

Experiment [4] can be described thus: Cell Viability - HepG2 (AID 433; calls by dose curve;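 further: potency means the concentration at half of the fitted maximal effect; potency for ATP loss meaning cytotoxicity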). As to conditions: qHTS. Summed up:
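ATP luminescence (CellTiter-Glo) after 40 h compound exposure, 37 °C, HepG2, 1500 cells/well, complete medium. Normalized: DMSO = basal, 100 uM tamoxifen = 100% inhibition. AC50 via standard Hill equation.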

Experiment [5] can be described thus: Cell Viability - MRC5 (AID 434; calls by dose curve;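 further: potency means the concentration at half of the fitted maximal effect; potency reflects cytotoxicity seen as loss of intracellular ATP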). As to conditions: MRC5 lung fibroblast viability, qHTS. The method in brief:
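MRC5 normal human lung fibroblasts (1500/well) were treated with compounds for 40 hr at 37 °C in complete medium, and viable cells were measured as intracellular ATP by CellTiter-Glo luminescence. AC50 came from Hill fits, normalized to DMSO and 100 uM tamoxifen.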

Experiment [6] can be described thus: Cell Viability - SK-N-SH (AID 435; calls by dose curve; further: potency means the concentration at half of the fitted maximal effect). As to conditions: SK-N-SH neuroblastoma cell viability qHTS. Summed up: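 CellTiter-Glo ATP luminescence, 20 min RT read; cells pre-plated 5 hr, compound 40 hr at 37 °C, 1500 cells/well, complete medium. Normalized DMSO = 0, 100 uM tamoxifen = 100% inhibition; Hill-fit AC50.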
Experiment [7] deals with Mitogen-activated protein kinase 10 (Mus musculus) (UniProt Q61831). The experiment is described as follows: JNK3 AlphaScreen Assay (AID 530).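 Further: kinase came from lysate of stimulated human HepG2 cells; signal reports phosphorylation of biotinylated GST-cJun 1-79 at Ser73 with 10 µM ATP; on the % scale 0 is the no-effect control and ±100 the full control effect.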 Summed up:
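JNK3 came from HepG2 lysates pre-activated with IL-1beta and TNF-alpha and phosphorylated biotinylated GST-cJun (1-79) at 10 uM ATP, pH 7.6, room temperature. Compounds were titrated. AlphaScreen signal used anti-phospho-cJun (Ser73) antibody.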
For orientation: Bead proximity is the source of the signal in Alpha formats.

Experiment [8] is described as follows: Cell Viability - N2a (AID 540; active means well fitted curve in the direction sought with a large enough effect; an effect the other way counts as inactive or inconclusive;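 further: plate controls were DMSO alone for no effect and tamoxifen control for full effect; nearly all actives have a fitted effect of over 45% in size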). As to conditions: N2a mouse neuroblastoma cell viability; activity change, negative = cytotoxicity: at 92.2 µM (top of the series). Summed up:
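Mouse neuroblastoma N2a cells (1500/well) were preincubated 5 hr at 37 °C, then exposed to compounds for 40 hr at 37 °C in complete medium. Viability was read as intracellular ATP by CellTiter-Glo luminescence; AC50 from Hill fits.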

Experiment [9] in a line: Cell Viability - NIH 3T3 (AID 541; active means well fitted curve in the direction sought with a large enough effect; an effect the other way counts as inactive or inconclusive;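 further: plate controls were DMSO alone for no effect and tamoxifen positive control for full effect; nearly all actives have a fitted effect of over 25% in size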). As to conditions: NIH 3T3 cell viability, qHTS; activity change, negative = cytotoxicity: at 92.2 µM (top of the series). Summed up: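 NIH 3T3 mouse embryo fibroblasts (1000 cells/well) were plated in complete medium and treated with compound for 40 hr at 37 °C. Viability was read as intracellular ATP by CellTiter-Glo luminescence; AC50 values came from Hill-equation fits of concentration-response data.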

Experiment [10] can be described thus: Cell Viability - HUV-EC-C (AID 542; active means well fitted curve in the direction sought with a large enough effect; an effect the other way counts as inactive or inconclusive; further: on the % scale 0 is the no-effect control and ±100 the full control effect; nearly all actives have a fitted effect of over 35% in size). Summed up: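 HUV-EC-C normal human vascular endothelial cells, 1000 cells/well, pre-incubated 5 hr at 37 °C, then exposed to compounds for 40 hr at 37 °C in complete medium. Viability measured as intracellular ATP by CellTiter-Glo luminescence; AC50 from Hill fits.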
A short description of experiment [11]: Cell Viability - SH-SY5Y (AID 544; active means well fitted curve in the direction sought with a large enough effect; an effect the other way counts as inactive or inconclusive;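 further: 0% = DMSO alone and -100% = 100 µM tamoxifen; nearly all actives have a fitted effect of over 55% in size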). To be noted: SH-SY5Y neuroblastoma cell viability; viability change, negative = cytotoxic: at 92.2 µM (top of the series). Summed up: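 Human neuroblastoma SH-SY5Y cells (1500/well) in complete medium were exposed to compounds for 40 hr at 37 °C; intracellular ATP was then quantified by CellTiter-Glo luminescence after 20 min at room temperature. AC50 came from Hill-equation concentration-response fits.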

Experiment [12] can be described thus: Cell Viability - Renal Proximal Tubule (AID 545; active means well fitted curve in the direction sought with a large enough effect; an effect the other way counts as inactive or inconclusive;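 further: 0% = DMSO only and -100% = 100 µM tamoxifen; nearly all actives have a fitted effect of over 40% in size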). Summed up: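 Rat kidney proximal tubule cells, freshly isolated; 1000 cells/well, 5 hr settle, compound 40 hr 37 °C. CellTiter-Glo 20 min RT, luminescence read. AC50 by standard Hill fit.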
Experiment [13] is described as follows: Cell Viability - Mesenchymal (AID 546; active means well fitted curve in the direction sought with a large enough effect; an effect the other way counts as inactive or inconclusive;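 further: cells exposed to compound for 40 hours before reading; 0% = DMSO only and -100% = 100 µM tamoxifen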). Summed up:
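Normal human renal glomerulus-derived kidney mesenchymal cells, 1000 per well in complete medium, were treated with compounds for 40 hr at 37 °C. Viability was read as intracellular ATP by CellTiter-Glo luminescence; AC50 values came from Hill-equation fits of qHTS concentration-response data.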

Experiment [14] is described as follows: AP1 Signaling Pathway (AID 357).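 Further: ME-180 reporter cells stimulated with EGF at its EC50 level; on the % scale 0 is the no-effect control and ±100 the full control effect.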 Summed up:
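Modulation of EGF-driven AP-1 transcription was assessed with a beta-lactamase reporter in ME-180 cells. Compound and EC50 EGF were co-incubated 5 hours at 37 °C before 2.5-hour CCF4 loading at room temperature and dual-emission reading.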

Experiment [15] can be described thus: NFAT Signaling Pathway (AID 444).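 Further: carbachol stimulus at about its EC50 of 1 µM final; on the % scale 0 is the no-effect control and ±100 the full control effect.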 To be noted: Jurkat NFAT-bla M1, carbachol, beta-lactamase ratio, 5 h. Summed up: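 Jurkat cells carrying an NFAT-driven β-lactamase reporter and co-transfected muscarinic M1 receptor were treated with compound plus carbachol (1 uM final, an EC50 level) for 5 h at 37 °C. CCF4 loading followed for 1 h at RT; 460/530 nm ratio gave %activity.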

Experiment [16] in a line: Stat Signaling Pathway (AID 446).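 Further: ME-180 cervical cancer cells given 40 pM IL-6 alongside compound; SIE-controlled beta-lactamase reporter measured as 460/530 nm FRET emission ratio; on the % scale 0 is the no-effect control and ±100 the full control effect.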 Summed up: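 IL-6/STAT signaling read in ME-180 cells via an SIE beta-lactamase reporter. Stimulus was 40 pM IL-6 (its AC50) for 5 hrs, so both activation and inhibition register.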
The target in experiment [17] is Glucocorticoid receptor (Homo sapiens) (UniProt P04150). The experiment is described as follows: GR-GFP Redistribution (AID 450;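 active means compounds whose dose series gives a full or clear partial fitted curve of increased nuclear translocation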; further: potency means the concentration at half of the fitted maximal effect). As to conditions: U2OS GR-GFP nuclear translocation, laser cytometry, 2 h.
The target is the same in experiment [18]. As to the kind of experiment: GR-EFC Redistribution (AID 451; calls by dose curve; further: potency means the concentration at half of the fitted maximal effect). To be noted: CHO-K1 GR-EFC translocation, beta-gal luminescence, 2 h. The method in brief: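 CHO-K1 cells stably expressing nuclear-localized β-gal enzyme acceptor and GR fused C-terminally to the enzyme donor fragment; ligand-driven nuclear translocation restores β-gal by complementation. Compounds titrated up to 46 uM final, 2 h at 37 °C; luminescence read.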

Sequence of Glucocorticoid receptor (Homo sapiens) (P04150 whole entry, looked up, the tested form may be a part): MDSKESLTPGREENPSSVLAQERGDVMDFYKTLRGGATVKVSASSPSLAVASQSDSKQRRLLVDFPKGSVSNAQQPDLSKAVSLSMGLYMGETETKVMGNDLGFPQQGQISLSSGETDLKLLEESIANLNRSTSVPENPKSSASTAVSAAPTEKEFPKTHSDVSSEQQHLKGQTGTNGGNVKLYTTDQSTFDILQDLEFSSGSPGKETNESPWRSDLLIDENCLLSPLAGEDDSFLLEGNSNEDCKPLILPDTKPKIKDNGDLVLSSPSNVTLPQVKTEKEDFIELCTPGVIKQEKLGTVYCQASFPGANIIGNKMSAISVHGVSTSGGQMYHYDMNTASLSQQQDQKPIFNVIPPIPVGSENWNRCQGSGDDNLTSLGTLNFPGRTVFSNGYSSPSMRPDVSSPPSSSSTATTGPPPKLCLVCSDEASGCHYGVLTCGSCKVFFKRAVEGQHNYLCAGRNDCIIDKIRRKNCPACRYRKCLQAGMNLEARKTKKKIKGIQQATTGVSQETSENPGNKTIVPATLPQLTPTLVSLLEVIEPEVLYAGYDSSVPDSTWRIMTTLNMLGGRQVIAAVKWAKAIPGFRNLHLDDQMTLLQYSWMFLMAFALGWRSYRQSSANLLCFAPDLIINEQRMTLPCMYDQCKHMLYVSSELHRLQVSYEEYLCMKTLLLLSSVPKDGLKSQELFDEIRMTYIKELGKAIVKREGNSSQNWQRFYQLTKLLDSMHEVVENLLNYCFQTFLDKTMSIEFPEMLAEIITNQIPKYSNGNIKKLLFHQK

`Nc1ccn([C@H]2CC[C@@H](CO)O2)c(=O)n1`: the Potency in experiment [1], in experiment [2], in experiment [3], in experiment [4], in experiment [5] and in experiment [6] was over 92 µM each time. For the same compound, the compound was called inactive in experiment [7], in experiment [10] and in experiment [13]. The activity change, negative = cytotoxicity in [8] was -5.12%. Besides, the Potency entry in [9], in experiment [11] and in experiment [12] was “inactive” in each case.

With `CC(C)NCC(O)c1ccc(O)c(O)c1` (configuration not stated), the Potency in experiment [1], in experiment [3], in experiment [4], in experiment [5] and in [6] was over 92 µM throughout. For the same compound, the compound was classed as inactive in experiment [7], in experiment [10] and in [13]. Further, the activity change, negative = cytotoxicity in [8] is 0.719%. For the same compound, the Potency result in experiment [9], in experiment [11] and in experiment [12] was “inactive” each time.

In the case of `CC(C)Cc1ccc(C(C)C(=O)O)cc1` (configuration not stated), the call in experiment [14] and in [16] was inactive. The activity change, negative = inhibition in experiment [15] (at 17.2 µM (top of the series)) is -15%. For the same compound, in experiment [17], the Potency is over 20.6 µM.

With `CC(C)NCC(O)COc1ccc(CCOCC2CC2)cc1` (configuration not stated), the result in [14] and in [16] was inactive. For the same compound, the Potency in experiment [17] is over 20.6 µM.

In the case of `CN(C)C(=N)N=C(N)N`, the compound was classed as inactive in experiment [14], in experiment [16] and in experiment [7]. For the same compound, in experiment [15] (at 17.2 µM (top of the series)), the activity change, negative = inhibition is -11.6%. The Potency in [17] and in [18] was over 20.6 µM in each case.

`COc1ccccc1N1CCN(CC(O)COc2cccc3ccccc23)CC1` (configuration not stated): the compound was classed as inactive in experiment [14] and in experiment [16]. Also, the activity change, negative = inhibition in experiment [15] (at 17.2 µM (top of the series)) is 9.92%. Besides, the Potency in experiment [17] is over 20.6 µM.

Consider `Clc1ccc(C(c2ccccc2Cl)C(Cl)Cl)cc1` (configuration not stated), for which the Potency in experiment [4] was over 92 µM. Besides, the activity change, negative = cytotoxicity in [8] is -100% (active). For the same compound, the Potency result in experiment [9] and in experiment [12] was “inactive” in each case. Moreover, the compound was classed as inactive in experiment [10] and in [13].

As to `COc1cc2nc(N3CCN(C(=O)C4COc5ccccc5O4)CC3)nc(N)c2cc1OC` (configuration not stated), the compound was classed as inactive in experiment [14] and in experiment [16].

Turning to `NCCc1cnc[nH]1`, the call in experiment [14], in experiment [16] and in experiment [7] was inactive. In addition, in [15] (at 38 µM (top of the series)), the activity change, negative = inhibition is 2.96%. Besides, the Potency in experiment [17] and in [18] was over 46 µM in each case.

`OCCN(CCO)c1nc(N2CCCCC2)c2nc(N(CCO)CCO)nc(N3CCCCC3)c2n1`: the activity change, negative = inhibition in experiment [15] (at 17.2 µM (top of the series)) was 7.02% and -24.7%; in experiment [15] (at 38 µM (top of the series)), -0.6%. In addition, the outcome in [16] and in experiment [7] was inactive.

For the compound `CCOC(=O)Nc1ccc(NCc2ccc(F)cc2)nc1N`, the result in [14], in [16] and in experiment [7] was inactive. Further, the activity change, negative = inhibition in experiment [15] (at 38 µM (top of the series)) is -3.88%. In addition, the Potency in experiment [17] and in experiment [18] was over 46 µM in each case.

In the case of `CCOC(=O)C(C)(C)Oc1ccc(Cl)cc1`, the result in [14], in experiment [16] and in experiment [7] was inactive. The activity change, negative = inhibition in experiment [15] (at 38 µM (top of the series)) was -4.66%. The Potency in experiment [17] and in [18] was over 46 µM each time.
